KB-V1 cytotox = kills drug-selected multidrug resistant KB-V1 cells. 3.4% of 400,000 active. Potency, µM (titrated, usually from 46.1 µM), actives largely listed as cytotoxic. KB-V1 MDR cells viability, CellTiter-Glo, 72 h; note: % is set by controls: 0 for no effect and ±100 for the full control effect; nearly all actives have a fitted effect of over 60% in size
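Following 72 h at 37 degrees C with compound, KB-V1 cell viability was read by CellTiter-Glo luminescence, medium being phenol-red-free DMEM plus 10% FBS; concentration-response parameters came from normalized, curve-fitted qHTS data.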
HT1080NT lethal = kills 2HG-producing HT-1080-NT fibrosarcoma cells. HT-1080-NT fibrosarcoma viability, CellTiter-Glo ATP luminescence, 48 h. Potency, µM (doses to about 46.1 µM), for inactives: top-dose activity, negative = less viability, hits mostly cytotoxic. 1.6% of 360,000 active;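 note: NT is the 2HG producing partner of a matched IDH1 knockdown line; 0% = DMSO-treated cells and -100% = media-only wells without cells; nearly all actives have a fitted effect of over 55% in size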
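Fibrosarcoma NT cells, 750 per well in 5% FBS RPMI, were exposed to compound for 48 hours. Viability: CellTiter-Glo luminescence.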
SW480 rerep = inducers of DNA re-replication in SW480 colon cancer cells; SW480 DNA re-replication, Hoechst DNA content imaging, 48 h; AID 624297; 1.8% of 340,000 active; Potency, µM (highest dose often 46.1 µM), for the others: top-dose re-replication activation, actives largely listed as activators; note: % of control where 0% means no effect; nearly all actives have a fitted effect of over 55% in size
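Quantitative HTS format with DMSO vehicle controls; 48 hr drug incubation at 37 C, then 40 min Hoechst staining and scanning imager measurement at 405 nm excitation.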
KB-3-1 tox = KB-3-1 parental cell cytotoxicity; KB-3-1 viability, CellTiter-Glo ATP luminescence, 72 h; Potency, µM (titrated, usually from 46.1 µM), hits mostly cytotoxic; 1.4% of 400,000 active; AID 1347075; note: % is set by controls: 0 for no effect and ±100 for the full control effect; nearly all actives have a fitted effect of over 60% in size
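Luminescent ATP read-out (CellTiter-Glo) measures survival of drug-naive KB-3-1 cells after 72 h compound exposure at 37 °C. Titration series was screened from lowest to highest concentration, with DMSO vehicle plates as background controls.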
HT1080 IDH1KD tx = toxicity to HT-1080 IDH1 knockdown cells (counter line). Potency, µM (series often up to 46.1 µM), without a hit: top-dose activity, negative = toxicity, actives largely listed as cytotoxic. 2% of 360,000 active. HT-1080 IDH1 knockdown viability, ATP luminescence, 48 h;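 note: 0% = DMSO wells and -100% = cell-free medium wells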
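HT-1080-IDH1KD cells (IDH1 knocked down), 750/well in RPMI with 5% FBS, treated with compound 48 h at 37 degrees C. Viability by CellTiter-Glo luminescence, normalised to DMSO and no-cell wells; concentration-response curves classed.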
MCF10A rereplic = induces DNA re-replication in MCF 10a normal breast cells | MCF 10A DNA re-replication, Hoechst nuclear intensity, 48 h | Potency, µM (highest dose often 46.1 µM), without a hit: top-dose activity, positive = re-replication, most hits filed as activators | 2.9% of 350,000 active; note: % of control where 0% means no effect; nearly all actives have a fitted effect of over 50% in size
* marks the source's active call; other numbers are inactive results; i = inactive; u = inconclusive; x = no result shown; [ ] = another dose, or the depositor's remark. The list is not random: actives were taken first. Their share in the collection is about 7.9%. Calls come from the whole dose curve; as a rule, active = well fitted curve in the direction sought with a large enough effect; inconclusive = small, poorly fitted or top-dose-only effect, or another doubt; inactive = no such curve, though single readings can be large; an effect the other way counts as inactive or inconclusive. Potency is the fitted concentration of half-maximal effect.

SMILES	KB-V1 cytotox	HT1080NT lethal	SW480 rerep	KB-3-1 tox	HT1080 IDH1KD tx	MCF10A rereplic
CCOC(=O)C1CCCN(C(=O)c2ccc3c(c2)N(Cc2ccccc2F)C(=O)c2ccccc2S3=O)C1 (stereo unspecified)	i	x	x	i	x	x
COc1ccc(NC(=O)C2CCC(CNS(=O)(=O)c3cccc4nsnc34)CC2)cc1OC (stereo unspecified)	i	x	x	i	x	x
CCCCC1Cc2[nH][nH]c(=O)c2C(c2ccc(F)cc2)O1 (stereo unspecified)	i	u	x	i	26µM*	x
Cc1ccc(Cc2c(-c3ccc(F)cc3)nc3c(C)cc(Br)cn23)cc1	i	u	x	i	u	x
COc1ccc(C)cc1NC(=O)Cn1c(=O)n(Cc2nc(C)no2)c(=O)c2ccccc21	i	x	x	i	x	x
CCc1ccc(/C=C2/SC(N3CCOCC3)=NC2=O)cc1	i	11%	-38%	i	7%	-2%
COc1ccc(S(=O)(=O)NCCc2sc(-c3cccnc3)nc2C)cc1OC	i	x	x	i	x	x
Cc1ccc(C)c(N2CCN(C(=O)C3CCCN(S(=O)(=O)c4c(C)noc4C)C3)CC2)c1 (stereo unspecified)	i	0%	3%	u	-21%	9%
COc1cc(-c2cc(O)c(-c3ccc4ccccc4n3)c(=O)[nH]2)cc(OC)c1OC	u	u	21µM*	u	-26%	12µM*
Cc1ccc(NC(=O)c2cc(S(=O)(=O)NCCC3=CCCCC3)ccc2F)cc1	2.3µM*	-16%	25%	u	-25%	u
CCc1ccc(NCc2cc3ccc(OC)cc3n(CC(=O)Nc3cccc(Cl)c3C)c2=O)cc1	i	x	x	u	x	x
O=C(OCc1cc(=O)n2nc(C3CCCCC3)sc2n1)c1ccccc1Cl	i	x	x	i	x	x
CCc1cc2c(=O)nc3n(c2s1)Cc1ccccc1/C3=C(/O)c1ccccc1Cl	i	0%	9%	i	-2%	6.5µM*
N/C(=N\OC(=O)c1ccccc1)C(C(=O)NOC(=O)c1ccccc1)C1CCCCC1 (stereo unspecified)	u	u	u	23µM*	u	u
Cc1cc(Cl)ccc1NC(=O)C1CCCN1S(=O)(=O)c1ccc2c(c1)CCCC(=O)N2 (stereo unspecified)	i	x	x	i	x	x
COc1ccccc1CNc1nc(NCc2ccccc2F)c2sccc2n1	18µM*	23µM*	x	u	21µM*	x
O=C(N/N=C/c1ccc2c(c1)OCO2)c1cccs1	i	u	-4%	u	u	11%
Cc1ccc(C)c(N2CCN(C(=O)C3CCN(S(=O)(=O)c4c(C)noc4C)CC3)CC2)c1	u	-25%	u	8.2µM*	18µM*	17%
CCc1ccccc1N1C(=O)N(Cc2cc(=O)n3ccccc3n2)c2ccccc2S1(=O)=O	i	x	x	i	x	x
COc1ccc(S(=O)(=O)N2CCCC(C(=O)Nc3cccnc3)C2)cc1Cl (stereo unspecified)	u	1%	-2%[9.22 µM]	16µM*	u	u
COC(=O)c1ccccc1NC(=O)CC(NCc1ccccc1)C(=O)O (stereo unspecified)	i	1%	21µM*	i	-13%	0%
CCN(Cc1ccc2c(c1)OCCO2)S(=O)(=O)c1ccc(NC(C)=O)cc1	u	-5%[9.24 µM]	21%	i	-1%	11%
COc1ccc(Nc2cc(C)c3cc(NC(=O)c4ccccc4Cl)ccc3n2)cc1	18µM*	x	x	i	x	x
CS(=O)(=O)c1ccc2nc(NC(=O)c3cccs3)sc2c1	u	u	1%	u	23µM*	15%
CC(=O)NC(c1ccc(F)c(F)c1)c1nc(-c2cccs2)cs1 (stereo unspecified)	i	u	x	i	19%	x
Oc1c(Br)cc(C=Nc2ccc3nc(-c4ccccc4)[nH]c3c2)c(O)c1Br	i	-20%	u	i	u	21µM*
CCOC(=O)c1c(C)[nH]c(C(=O)OCC(=O)Nc2sccc2C(N)=O)c1C	u	-6%	u	i	-27%	21µM*

Screens as filed in PubChem.
